From PubChem BioAssay AID1851 (National Center for Advancing Translational Sciences (NCATS), 2009) come the findings set out here.

Among all 16,000 compounds or so, about 4,000 (25%) were called active. Roughly 26% stayed inconclusive and do not appear here. These entries were drawn from the full list. Values without a mark were called inactive. Calls come from the whole dose curve; as a rule, active = well fitted curve in the direction sought with a large enough effect; inconclusive = small, poorly fitted or top-dose-only effect, or effect the other way; inactive = no such curve, though single readings can be large or run the other way.
% is set by controls: 0 for no effect and ±100 for the full control effect.

Cytochrome P450 2C9 (Homo sapiens), sequence (P11712 whole entry, looked up): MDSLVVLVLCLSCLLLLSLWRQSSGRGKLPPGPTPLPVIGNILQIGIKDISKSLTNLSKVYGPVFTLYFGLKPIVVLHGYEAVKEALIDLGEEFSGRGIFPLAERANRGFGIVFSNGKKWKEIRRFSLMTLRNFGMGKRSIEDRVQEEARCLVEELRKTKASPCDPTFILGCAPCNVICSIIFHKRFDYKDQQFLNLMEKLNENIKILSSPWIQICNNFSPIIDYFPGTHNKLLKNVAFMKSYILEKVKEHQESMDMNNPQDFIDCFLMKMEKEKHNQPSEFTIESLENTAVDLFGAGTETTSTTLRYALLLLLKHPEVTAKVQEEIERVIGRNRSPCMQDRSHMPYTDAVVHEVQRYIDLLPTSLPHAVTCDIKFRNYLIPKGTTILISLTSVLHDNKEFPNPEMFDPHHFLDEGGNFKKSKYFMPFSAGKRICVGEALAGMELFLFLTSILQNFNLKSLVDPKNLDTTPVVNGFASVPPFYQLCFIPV

The experiment addresses Cytochrome P450 2C9 (Homo sapiens) (UniProt P11712). As to the kind of experiment: Cytochrome panel assay with activity outcomes. The note with it: recombinant CYP, pro-luciferin dealkylation, luminescence, p450-cyp2c9; series mostly up to 57.1 µM; activity, negative = inhibition: at the top concentration.
`Cn1c(C[C@@H](O)c2nc3ccccc3n2C)nc2ccccc21`: the activity, negative = inhibition was 5.4% [at 11.4 µM].
Still for that read-out and setting: with `O=C(c1c[nH]c(=O)n(-c2ccccc2)c1=O)N1CCc2ccccc21` the figure was -29.8%.
With `COc1cccc(Cn2c(=O)c(CCc3ccccc3)nc3cnc(N(C)C)nc32)c1`, the concentration at half-maximal activity (AC50) was 10 µM (active).
As for `COc1cccc(CNCc2ccc(SC)cc2)c1OC`, the “activity, negative = inhibition” value is -20%.
Regarding `Cc1c(Cl)cccc1Nc1ccccc1C(=O)O`, the AC50 is 3.16 µM (active).
Take `C/C(=C\C(=O)c1ccc(Cl)cc1)NCc1ccc2c(c1)OCO2`: the AC50 is 7.94 µM (active).
On to `Fc1ccc(C2CC(c3ccco3)=NN2c2ccccc2)cc1` (configuration not stated), for which the half-maximal activity concentration (AC50) is 1.41 µM (active).
Same read-out and setting: in the case of `COC(=O)C1=C(C)NC(C)=C([N+](=O)[O-])[C@H]1c1ccccc1C(F)(F)F` it was 2 µM (active).
On the same count and under the same terms, with `O=C(Nc1ccc(Cl)cc1)OCCn1nnnc1C(c1ccccc1Cl)N1CCOCC1` (configuration not stated) the figure was 4.47 µM (active).
Take `CN(C)CCC=C1c2ccccc2CCc2ccccc21`: the “activity, negative = inhibition” value was -10.9%.
The same measure, in the same setting: in the case of `Cc1nnc(SCC(=O)N2CC(=O)Nc3ccccc32)n1Cc1ccccc1` it was -9.86%.
Take `Cc1ccc(Nc2nc(-c3sc(NC(=O)c4cccc(Cl)c4)nc3C)cs2)cc1`: the “activity, negative = inhibition” value was -1.37%.
Regarding `CN(C)CCn1c(=O)n(Cc2ccco2)c(=O)c2c3c(sc21)CCCCC3`, the half-maximal activity concentration (AC50) is 14.1 µM (active).
With `C[C@@]12CCC(=O)C=C1CC[C@H]1[C@H]3CC[C@](O)(C(=O)CO)[C@]3(C)CC(=O)[C@@H]12`, the “activity, negative = inhibition” value was 18.5% [at 25.6 µM].
Turning to `CCCN1C(=O)C2(/C(=C(\O)c3ccc4c(c3)OCCO4)C(=O)C(=O)N2CCCOC)c2ccccc21` (configuration not stated), the “activity, negative = inhibition” value was -25%.
As for `CCC/C=C(\CCC)C(NC(=O)Cc1ccccc1)c1ccc(C(=O)OC)cc1` (configuration not stated), the AC50 was 10 µM (active).
With `Cc1ccc(S(=O)(=O)NC(=O)NN2C[C@H]3CCC[C@@H]3C2)cc1`, the AC50 entry is “inactive”.
In the case of `Cc1ccccc1S(=O)(=O)Oc1ccccc1C(=O)Oc1ccccc1`, the half-maximal activity concentration (AC50) was 2.24 µM (active).
With `Cc1noc(C)c1C(=O)N1CCC2(CCCN(Cc3nccs3)C2)CC1`, the “activity, negative = inhibition” value was 4.27%.
Regarding `Cc1ccc(S(=O)(=O)Oc2ccc(C3C4=C(CCCC4=O)OC4=C3C(=O)CCC4)cc2)cc1`, the half-maximal activity concentration (AC50) (in general, the concentration at which the activity in the assay is half-maximal) was 3.98 µM (active).
The same measure, in the same setting: in the case of `CCCCNC(=O)CN1C(=O)NC2(CCCc3ccccc32)C1=O` (configuration not stated) it was 2.24 µM (active).
Take `COc1ccc(NC(=O)N2CCCC3(CCN(S(=O)(=O)c4ccccc4)CC3)C2)cc1`: the AC50 is 20 µM (active).
For `CCSc1nnc(NC(=O)C(C(F)(F)F)C(F)(F)F)s1`, the AC50 is 7.94 µM (active).
Regarding `COC(Cn1c(C)c(C(C)=O)c(C(C)=O)c1C)OC`, the “activity, negative = inhibition” value is 26.1%.
The same measure, in the same setting: with `Cc1ccc(N2C(=O)CSC2c2cccnc2)cc1F` (configuration not stated) the figure was -24.7%.
Consider `CCS(=O)(=O)N1CCN(c2c(Cl)cccc2[N+](=O)[O-])CC1`, for which the AC50 was 11.2 µM (active).
`CCCC(=O)Nc1nnc(SCC(=O)NCc2cccs2)s1`: the “activity, negative = inhibition” value was -19.5%.
Still for that read-out and setting: in the case of `O=C(O)c1cc2c(o1)CCC/C2=N\O` it was -26.6%.
As for `Cn1cc(-c2nc3cnc(Oc4ccccc4)nc3n(CCC#N)c2=O)c2ccccc21`, the “activity, negative = inhibition” value was 6%.
Turning to `O=S(=O)(c1ccccc1)c1cnc(-c2cccnc2)nc1-c1ccc(Cl)cc1Cl`, the concentration at half-maximal activity (AC50) is 10 µM (active).
Turning to `COC(=O)C1(CC(C)C)C=C2C(=C(c3ccccc3)C(=O)C2C)CN1` (configuration not stated), the AC50 was 10 µM (active).
For `COc1cccc(/C(O)=C2/C(=O)C(=O)N(c3cc(C)on3)C2c2cccs2)c1` (configuration not stated), the AC50 is 14.1 µM (active).
For `CC(C)(CS)C(=O)N1CCC[C@H]1C(=O)O`, the “activity, negative = inhibition” value is -24.4% [at 25.6 µM].
The same measure, in the same setting: in the case of `COc1cc(Cl)c(CC(=O)c2c[nH]c3ccccc23)cc1OC` it was -14.5% [at 11.4 µM].
In the case of `CN(C)c1ccc(-c2cc(N(C)Cc3ccco3)ncn2)cc1`, the activity, negative = inhibition was -6.39% [at 2.29 µM].
On the same count and under the same terms, with `Cc1nc(NC(=O)c2ccccc2)sc1-c1csc(Nc2ccc(Cl)cc2Cl)n1` the figure was -7.22%.
As to `Cc1nc(-c2cccnc2)sc1C(N)=O`, the “activity, negative = inhibition” value was -10.5%.
For `Cn1cc(-c2nc3cnc(N4CCOCC4)nc3n(C3CC3)c2=O)c2ccccc21`, the “activity, negative = inhibition” value was -6.78%.
Still for that read-out and setting: with `CCOC(=O)C1=C(O)/C(=C/c2cc(OC)c(OC)c(OC)c2)N=C1C` the figure was -28.9%; with `CO[C@H]1COC(=O)[C@H]2CCCN2C(=O)C/C=C\[C@@H](C)[C@H](OC)COC(=O)C/C=C\[C@@H]1C`, 13.8% [at 11.4 µM].
As to `O=C(c1cccc(F)c1)N1CCC2(CC1)CCN(c1ccc(-c3ccccc3)cc1)CC2`, the “activity, negative = inhibition” value is 5.13%.
Still for that read-out and setting: with `CO[C@@H]1COC(=O)C/C=C\[C@@H](C)COC(=O)[C@H](Cc2ccccc2)NC(=O)C/C=C\[C@H]1C` the figure was -17.6% [at 11.4 µM].
Still for that read-out and setting: in the case of `CC(=O)NCCNc1cc(-c2ccccc2C(F)(F)F)ncn1` it was -3.9% [at 2.29 µM]; in that of `COc1ccc(NC2=NC(=S)N(c3ccc(C)cc3)C23CCCCC3)cc1`, 20.2%; in that of `Cc1cc(C)nc(SCC(=O)Nc2ccccc2[N+](=O)[O-])n1`, -21.1%.
Turning to `O=C1C(=O)c2ccccc2C(O)=C1C1CCC(c2ccc(Cl)cc2)CC1` (configuration not stated), the AC50 was 2 µM (active).
Same read-out and setting: with `COCCn1c(=O)c(-c2cc(F)cc(F)c2)nc2cnc(N3CCNCC3)nc21` the figure was 1.26 µM (active).
